Screening results (PubChem)
PPARg SRC1 recr = PPARgamma agonists recruiting SRC-1 coactivator, primary screen, biochemical; PPARgamma-SRC-1 coactivator recruitment biochemical assay; activation, % at 8 µM; 200,000 tested, 0.41% active; AID 631, 2007; in the data active means activation above about 19%;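 further: 0% = DMSO and 100% = reference agonist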
Target sequence (P37231 whole entry, looked up): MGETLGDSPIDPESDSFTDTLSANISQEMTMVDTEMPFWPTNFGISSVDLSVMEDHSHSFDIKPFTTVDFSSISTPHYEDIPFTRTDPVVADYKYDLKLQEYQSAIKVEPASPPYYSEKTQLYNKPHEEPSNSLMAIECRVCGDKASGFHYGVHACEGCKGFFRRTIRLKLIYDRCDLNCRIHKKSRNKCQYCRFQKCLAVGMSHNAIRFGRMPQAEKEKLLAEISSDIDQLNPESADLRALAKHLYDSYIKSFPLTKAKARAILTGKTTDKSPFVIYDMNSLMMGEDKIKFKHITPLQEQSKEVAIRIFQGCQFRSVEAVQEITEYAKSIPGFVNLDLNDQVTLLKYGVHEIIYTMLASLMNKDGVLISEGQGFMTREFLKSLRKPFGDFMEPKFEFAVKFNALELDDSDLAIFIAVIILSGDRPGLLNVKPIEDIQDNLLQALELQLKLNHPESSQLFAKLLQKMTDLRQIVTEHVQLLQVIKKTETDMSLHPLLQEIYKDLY
SRC3 TRFRET art = TR-FRET detection interference compounds, artefact control for PPARgamma SRC-3 recruitment agonists, biochemical, TR-FRET ratio; TR-FRET artefact counter-screen, PPARgamma/SRC-3 format; active compounds read high; TR-FRET ratio at 8 µM; 99,000 tested, 0.39% active
PPARg SRC3 recr = PPARgamma agonists recruiting SRC-3 coactivator, primary screen, biochemical; biochemical PPARgamma/SRC-3 coactivator recruitment assay; Peroxisome proliferator-activated receptor gamma (Homo sapiens), P37231; AID 731, 2007; activation, % at 8 µM; 200,000 tested, 0.26% active; in the data active means activation above about 23%;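 further: 0% = DMSO and 100% = reference agonist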
PPARg SRC-2 ag = agonists of PPARg-SRC-2 recruitment, primary screen, biochemical, HTS. Peroxisome proliferator-activated receptor gamma (Homo sapiens), P37231. PPARgamma LBD-SRC-2 recruitment. activation, % at 8 µM. 200,000 tested, 0.34% active. AID 1032, 2008; in the data active means activation above about 22%;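 further: 0% = vehicle and 100% = reference agonist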
SRC2 TRFRET art = TR-FRET signal artefacts, primary screen, artefact control for PPARgamma SRC-2 agonist project, biochemical; 200,000 tested, 0.4% active; TR-FRET ratio at 8 µM; TR-FRET artefact counter-screen; active compounds read high; AID 1049, 2008
SRC1 TRFRET art = TR-FRET detection interference compounds, primary screen, artefact control for PPARgamma SRC-1 recruitment agonists, biochemical, TR-FRET emission ratio; TR-FRET detection artefact counter-screen; active compounds read high; TR-FRET ratio at 8 µM; 99,000 tested, 0.34% active; AID 1051, 2008; in the data active means TR-FRET ratio above about 2300
PPARg SRC2 ag = agonists of PPARgamma SRC-2 coactivator recruitment, confirmation, biochemical, HTS; AID 1297, 2008; activation, % at 8 µM; shares compounds with PPARg SRC3 recr; 790 tested, 52% active; biochemical SRC-2 recruitment by PPARgamma; in the data active means activation above about 22%;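 further: 0% = vehicle alone and 100% = reference agonist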
PPARg SRC1 ag = PPARgamma agonists recruiting SRC-1 coactivator, confirmation, biochemical | 790 tested, 43% active | shares compounds with PPARg SRC3 recr | activation, % at 8 µM | PPARgamma–SRC-1 coactivator recruitment biochemical assay; in the data active means activation above about 20%;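 further: 0% = vehicle wells and 100% = reference agonist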
PPARg SRC3 ag = PPARgamma-driven SRC-3 coactivator recruitment agonists, confirmation, biochemical. shares compounds with PPARg SRC3 recr. biochemical PPARgamma-SRC-3 coactivator recruitment, agonist mode. activation, % at 8 µM. 790 tested, 29% active; in the data active means activation above about 24%;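 further: 0% = vehicle wells and 100% = reference agonist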
Active calls of the source: *. A selection: hits, their analogues and other compounds. The true share with any hit is near 0.9%. Unless noted, no stated cut-off is given here; in the data, active means TR-FRET ratio above about 2000; inactive means the rest.

For CC(=O)Nc1ccc2nc(NC(=O)COc3cccc(C)c3)sc2c1 the results were PPARg SRC1 recr -8, SRC3 TRFRET art 1541, PPARg SRC3 recr 2, PPARg SRC-2 ag -1, SRC2 TRFRET art 1304 and SRC1 TRFRET art 1654.
CN(CCCNC(=O)CSc1cc(=O)n(C)c2cc(Cl)ccc12)Cc1ccccc1 was read as PPARg SRC1 recr 64*, SRC3 TRFRET art 2993*, PPARg SRC3 recr 33*, PPARg SRC-2 ag 20, SRC2 TRFRET art 2902*, SRC1 TRFRET art 3308*, PPARg SRC2 ag 39*, PPARg SRC1 ag 27* and PPARg SRC3 ag 27*.
Screening O=C(CN1C(=O)c2ccccc2S1(=O)=O)Nc1ccccc1 returned PPARg SRC1 recr -6, PPARg SRC3 recr -5, PPARg SRC-2 ag -7 and SRC2 TRFRET art 1472.
COc1ccc(Nc2ccc3c(c2)=NC2(CCCCC2)[N+]=3[O-])cc1 was read as PPARg SRC1 recr 24*, PPARg SRC3 recr 28*, PPARg SRC-2 ag 19, SRC2 TRFRET art 2020*, PPARg SRC2 ag 15, PPARg SRC1 ag 15 and PPARg SRC3 ag 10.
Screening CCCn1cc(SCC(=O)Nc2ccc3c(c2)OCO3)c2ccccc21 returned PPARg SRC1 recr 5, PPARg SRC3 recr 15, PPARg SRC-2 ag 11 and SRC2 TRFRET art 1751.
`CC(=O)c1sc(NC(=O)C(C)C)nc1C` gave PPARg SRC1 recr 59*, PPARg SRC3 recr 83*, PPARg SRC-2 ag 81*, SRC2 TRFRET art 3308*, PPARg SRC2 ag 54*, PPARg SRC1 ag 37* and PPARg SRC3 ag 39*.
For O=c1[nH]c2ccc(Cl)cc2c(-c2ccccc2)c1SC(=S)N1CCCCC1 the results were PPARg SRC1 recr 2, PPARg SRC3 recr 16, PPARg SRC-2 ag 23*, SRC2 TRFRET art 1624, PPARg SRC2 ag 4, PPARg SRC1 ag 1 and PPARg SRC3 ag 0.
Screening O=C1NCCN(C(=O)CCc2nnc(-c3ccsc3)o2)C1c1ccc(F)cc1 (stereo not given) returned PPARg SRC1 recr 2, SRC3 TRFRET art 1620, PPARg SRC3 recr 3, PPARg SRC-2 ag -2, SRC2 TRFRET art 1468 and SRC1 TRFRET art 1894.
For O=C(Cc1cccs1)NCCSc1c(-c2ccc(Cl)cc2)[nH]c2ccccc12 the results were PPARg SRC1 recr 28*, SRC3 TRFRET art 7221*, PPARg SRC3 recr 54*, PPARg SRC-2 ag 20, SRC2 TRFRET art 5424*, SRC1 TRFRET art 3752*, PPARg SRC2 ag 26*, PPARg SRC1 ag 32* and PPARg SRC3 ag 41*.
COc1ccc(/C(O)=C2\C(=O)C(=O)N(c3cc(C)on3)C2c2ccccc2OC)cc1 (stereo not given) was read as PPARg SRC1 recr 19*, PPARg SRC3 recr 25, PPARg SRC-2 ag 32*, SRC2 TRFRET art 2135*, PPARg SRC2 ag 31*, PPARg SRC1 ag 25* and PPARg SRC3 ag 19.
`O=C(Oc1c(Br)cc(Br)c2cccnc12)N1CCCCC1` gave PPARg SRC1 recr 29*, SRC3 TRFRET art 1960, PPARg SRC3 recr 5, PPARg SRC-2 ag 15, SRC2 TRFRET art 1691, SRC1 TRFRET art 2129, PPARg SRC2 ag 11, PPARg SRC1 ag 5 and PPARg SRC3 ag 7.
`COC(=O)c1sccc1-c1ccc(/C=N/OC(=O)c2ccccc2)o1` gave PPARg SRC1 recr 31*, PPARg SRC3 recr 47*, PPARg SRC-2 ag 56*, SRC2 TRFRET art 2291*, PPARg SRC2 ag 56*, PPARg SRC1 ag 49* and PPARg SRC3 ag 40*.
CCC(C(=O)Nc1nnc(-c2ccco2)s1)c1ccccc1 (stereo not given) was read as PPARg SRC1 recr 26*, PPARg SRC3 recr 27*, PPARg SRC-2 ag 15, SRC2 TRFRET art 1806, PPARg SRC2 ag 27*, PPARg SRC1 ag 21* and PPARg SRC3 ag 20.
For CC(=O)c1ccc(N2CCN(C(=O)C3CCCN(S(=O)(=O)c4c(C)[nH]c(=O)[nH]c4=O)C3)CC2)cc1 (stereo not given) the results were PPARg SRC1 recr -5, SRC3 TRFRET art 1370, PPARg SRC3 recr -3, PPARg SRC-2 ag -5, SRC2 TRFRET art 1626 and SRC1 TRFRET art 1737.
`O=C(CCn1c(=S)oc2ccccc21)Nc1ccc(F)cc1` gave PPARg SRC1 recr 7, SRC3 TRFRET art 1616, PPARg SRC3 recr 2, PPARg SRC-2 ag 0, SRC2 TRFRET art 1550 and SRC1 TRFRET art 1871.
`O=C(CCCCCn1c(=S)[nH]c2ccc(N3CCOCC3)cc2c1=O)NCCc1ccccc1` gave PPARg SRC1 recr -3, SRC3 TRFRET art 1541, PPARg SRC3 recr 4, PPARg SRC-2 ag 0, SRC2 TRFRET art 1485 and SRC1 TRFRET art 1893.
O=C(COC(=O)c1cccc(S(=O)(=O)N2CCc3ccccc32)c1)Nc1ncc(Cl)cc1Cl was read as PPARg SRC1 recr 6, SRC3 TRFRET art 1463, PPARg SRC3 recr 8, PPARg SRC-2 ag 3, SRC2 TRFRET art 1556 and SRC1 TRFRET art 2003.
For CC(=O)Oc1ccc2c(=O)c(Oc3ccccc3)coc2c1OC(C)=O the results were PPARg SRC1 recr 5, SRC3 TRFRET art 1450, PPARg SRC3 recr 10, PPARg SRC-2 ag -6, SRC2 TRFRET art 1662 and SRC1 TRFRET art 1759.
`CCOc1ccc(NC(=S)C(C#N)=C2N(C)c3ccccc3N2C)cc1` gave PPARg SRC1 recr 23*, SRC3 TRFRET art 1702, PPARg SRC3 recr 0, PPARg SRC-2 ag 18, SRC2 TRFRET art 1563, SRC1 TRFRET art 1817, PPARg SRC2 ag 0, PPARg SRC1 ag -1 and PPARg SRC3 ag 3.
CCCCc1ccc(NC(=S)NCCc2ccc(F)cc2)cc1 was read as PPARg SRC1 recr 1, SRC3 TRFRET art 1579, PPARg SRC3 recr 2, PPARg SRC-2 ag 1, SRC2 TRFRET art 1652 and SRC1 TRFRET art 1825.
